In all, about 3,400 compounds went through this assay and about 840 (25%) were called active. Inconclusive results (about 11%) are left out. Only a sample is shown. Measured potencies and affinities stand elsewhere. Values without a mark were called inactive.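 Rule for the calls: active = fitted half-maximal concentration of signal decrease at or below twice the sample's top tested concentration; inconclusive = flat curve between -70 and -30 percent, or poor fit; inactive = flat within 30 percent, signal rise, or potency above limit.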
experiment: T. gondii growth inhibition with IFN-gamma, dose response, cell-based, ME49Luc, HeLa, luciferase, 72 h (AID 1259418); settings: T. gondii ME49Luc in IFN-y HeLa, stronger effect = lower value, -100% = high-dose IFN-γ control wells; at 19.5 µM unless noted

SMILES	max activity
CCOC(=O)c1c(C)[nH]c(-c2ccccc2)c1-c1ccccc1	20.8% [at 10 µM]
CCc1ccc(NC(=O)Nc2ccc(-c3nc(-c4ccc(C)cc4)co3)cc2)cc1	11.2% [at 0.16 µM]
CCc1ccc(S(=O)(=O)N2CCC3(CC2)NCCN=C3NCc2cccc(OC)c2)cc1	-9.5% [at 0.68 µM]
Cc1ccc(S(=O)(=O)N2CCC3(CC2)NCCN=C3NCc2cccc(F)c2)c(C)c1	-19.4% [at 10 µM]
COc1ccc(CNC2=NCCNC23CCN(S(=O)(=O)c2cccs2)CC3)cc1	-8.27% [at 0.35 µM]
Cc1ccc(S(=O)(=O)N2CCC3(CC2)NCCN=C3NCc2ccc(F)cc2)c(C)c1	-23.4%
CN(C)C(=O)c1ccc(-c2ccc([C@H]3[C@@H](CO)N4C(=O)CN(C(=O)CC5CC5)C[C@@H]34)cc2)cc1	20.3%
Cc1cnc(N2C[C@@H](c3ccccc3)[C@@]3(CCNC3=O)C2)nc1	22.8%
Cc1ccc(-n2ncc3c(NCC4CCCO4)ncnc32)c(C)c1 (stereo unspecified)	9.91% [at 0.16 µM]
COc1ccc(CNC(=O)CCC2N=C3c4ccccc4N=C(SCc4cc(=O)n5cc(Cl)ccc5n4)N3C2=O)cc1 (stereo unspecified)	-8.86% [at 1.35 µM]
CSc1ccc(-c2noc(-c3nnn(Cc4nc(-c5cccc(C)c5)oc4C)c3C)n2)cc1	-16.4% [at 0.16 µM]
Cc1ccc(OCC(=O)Nc2cncc(-c3nc4ccccc4o3)c2)cc1	10.2% [at 1.35 µM]
Cc1nc(CCNC(=O)[C@H]2CCCN2S(=O)(=O)c2ccc3c(c2)CCCC3)cs1	26.6% [at 0.35 µM]
Cc1ccc2c(c1)cc(S(=O)(=O)c1ccccc1)c(=O)n2CC(=O)NCc1ccc2c(c1)OCO2	-10.2% [at 0.68 µM]
Cc1ccc(S(=O)(=O)N2CCC3(CC2)NCCN=C3NCc2ccccc2C)c(C)c1	-17.1%
COCCCNC1=NCCNC12CCN(S(=O)(=O)c1ccc(C)cc1C)CC2	13.7% [at 10 µM]
Cc1ccccc1CNC1=NCCNC12CCN(S(=O)(=O)c1cccs1)CC2	21.2% [at 10 µM]
Cc1cccc(CNC2=NCCNC23CCN(S(=O)(=O)c2ccc(C)c(C)c2)CC3)c1	-21.5%
O=C(CC1N=C2c3ccccc3N=C(SCc3cc(=O)n4ccccc4n3)N2C1=O)NCc1ccc2c(c1)OCO2 (stereo unspecified)	49.3%
Cc1nc(OCC(=O)Nc2ccc(C)c(C)c2)c2ccccc2n1	14.4% [at 0.16 µM]
O=C(Nc1ccc(Cl)cc1)N1C[C@H]2[C@@H](c3ccccc31)[C@@H](CO)N2CC1CCCCC1	10.8% [at 10 µM]
CSc1cccc(NC(=O)CN2CCC3(CC2)N=C(c2ccc(F)cc2)C(=O)N3)c1	9.26%
COc1ccccc1-c1nc(CN2CCc3c(sc4c3CCCC4)C2c2ccccc2)c(C)o1 (stereo unspecified)	10.8% [at 0.038 µM]
COc1ccc(CN2CCO[C@H]3[C@H]2CC[C@H]3OCCCn2cccn2)cc1	14.7% [at 5 µM]

SMILES	max activity
COc1ccc(CN2C[C@@H]3CN(Cc4cnn(C)c4)C[C@H]3C2=O)cc1	20.7%
Cc1nc2c(cnn2-c2ccccc2)c(=O)n1-c1cccc2ccccc12	22.6% [at 10 µM]
COc1ccc2c(c1)NC1(CCN(C(=O)c3ccccc3Cl)CC1)c1cccn1-2	-5.12%
CCOc1ccc(-c2nc(Cn3c(=O)c4c(C)cc(C)nc4n(-c4ccccc4)c3=O)c(C)o2)cc1	8.31% [at 0.16 µM]
O=C(Nc1ccccc1F)N1CCCCN2[C@H](C1)[C@H](c1ccc(/C=C/c3ccccc3)cc1)[C@@H]2CO	35.7% [at 10 µM]
COc1ccc(NC(=O)N2CCCCN3[C@@H](CO)[C@H](c4ccc(-c5ccccc5F)cc4)[C@@H]3C2)cc1	20.7% [at 5 µM]
CCc1ccc(-n2nnc(C(=O)N3CCC(N4CCCCC4)CC3)c2-c2ccncc2)cc1	6.73% [at 5 µM]
Cc1[nH]c2ccccc2c1C(=O)C(=O)NC1CC(=O)N(c2ccc3c(c2)OCCO3)C1 (stereo unspecified)	7.24%
Cc1ccc(-c2coc(-c3ccc(NC(=O)COc4ccccc4C)cc3)n2)c(C)c1	-20.2% [at 1.35 µM]
COc1ccc(-c2nc(N(C)C3CCCCC3)c3ccccc3n2)cc1	11.7%
COc1ccccc1Nc1nc(-c2ccc(Cl)cc2)nc2ccccc12	-18.5% [at 0.68 µM]
Cc1ccsc1C(=O)Nc1ccc(-c2nc(-c3ccccc3)co2)cc1	30.4% [at 0.68 µM]
COc1cccc(N(Cc2nc(-c3ccccc3)oc2C)S(=O)(=O)c2ccc(C)cc2)c1	-7.21% [at 1.35 µM]
O=C(Cn1c(=O)c(S(=O)(=O)c2ccccc2)cc2ccccc21)NC1CCCC1	9.84% [at 0.35 µM]
CCOc1ccccc1-c1nc(CN2CCc3c(sc4c3CCCC4)C2c2ccccc2)c(C)o1 (stereo unspecified)	19.5%
CC1=CCC=CC1C(=O)Nc1ccc2c(c1)CCC(=O)N2C (stereo unspecified)	56.7%
Cc1ccc(-c2coc(-c3ccc(NC(=O)Nc4ccccc4)cc3)n2)cc1	-15.8%
Cc1ccc(-c2coc(-c3ccc(NC(=O)COc4ccc(F)cc4)cc3)n2)c(C)c1	10.4% [at 0.35 µM]
Cc1cc(C)cc(S(=O)(=O)N2CCC3(CC2)NCCN=C3NCc2cccc(F)c2)c1	-38.9%
COCCCNC1=NCCNC12CCN(S(=O)(=O)c1cc(C)cc(C)c1)CC2	11.6% [at 10 µM]
Cc1nc(-c2ccc(F)cc2)sc1-c1ccc(SCc2ccc(Cl)c(Cl)c2)nn1	7.38% [at 2.6 µM]
COc1cc(NC(=O)CN2CCC3(CC2)N=C(c2ccc(F)cc2)C(=O)N3)cc(OC)c1	16.7% [at 10 µM]
O=C(COc1ccc(Br)cc1)Nc1cncc(-c2nc3ccccc3o2)c1	8.52% [at 0.16 µM]
COc1cccc(S(=O)(=O)N2CCCCN3[C@H](CO)[C@@H](c4ccc(C#CCC(C)C)cc4)[C@@H]3C2)c1	106%

SMILES	max activity
O=S(=O)(c1ccccc1)N1CCCCN2[C@H](C1)[C@H](c1ccc(C#CC3CCCC3)cc1)[C@@H]2CO	27.4% [at 5 µM]
COc1cccc(S(=O)(=O)N2CCCCN3[C@H](C2)[C@@H](c2ccc(C#CCC(C)C)cc2)[C@@H]3CO)c1	100% [at 0.08 µM]
COc1cc(C(=O)N2CCC3(CC2)Nc2cc(F)ccc2-n2cccc23)cc(OC)c1OC	5.03% [at 0.68 µM]
COc1cccc(NC(=O)Nc2ccc(-c3nc(-c4ccc(C)cc4)co3)cc2)c1	21.2% [at 0.16 µM]
Cc1cc(C)cc(NC(=O)N2CCN(Cc3nc(-c4cccc(Cl)c4)oc3C)CC2)c1	11% [at 1.35 µM]
Cc1oc(-c2cccc(Cl)c2)nc1CN1CCN(C(=O)Nc2ccccc2C(F)(F)F)CC1	-9.46% [at 2.6 µM]
CCc1ccc(NC(=O)N2CCN(Cc3nc(-c4cccc(Cl)c4)oc3C)CC2)cc1	-13.8%
COc1ccc(NC(=O)N2CCN(Cc3nc(-c4cccc(Cl)c4)oc3C)CC2)cc1OC	-22.8%
Cc1oc(-c2cccc(Cl)c2)nc1CN1CCN(C(=O)Nc2ccccc2)CC1	-19.4%
Cc1cccc(NC(=O)N2CCN(Cc3nc(-c4cccc(Cl)c4)oc3C)CC2)c1C	13.9% [at 5 µM]
COc1ccc(-c2nc(Cn3c(=O)c4c(C)cc(C)nc4n(-c4ccccc4)c3=O)c(C)o2)c(OC)c1	5.72% [at 2.6 µM]
CCc1ccccc1Nc1ncnc2c1cnn2-c1ccccc1	13.8% [at 10 µM]
COc1ccc(Cl)cc1S(=O)(=O)Nc1ccc(-c2nc(-c3ccc(C)c(C)c3)co2)cc1	41.1% [at 10 µM]
CN1c2ccc(-c3ccc(C#N)cc3)cc2[C@H]2[C@H](CCN2S(=O)(=O)c2ccc(F)cc2)[C@H]1CO	42.2% [at 10 µM]
CN1c2ccc(Br)cc2[C@H]2[C@H](CCN2S(=O)(=O)c2ccccc2F)[C@H]1CO	25% [at 9 µM]
COc1ccc(C#Cc2ccc3c(c2)[C@H]2[C@H](CCN2S(=O)(=O)c2ccccc2C)[C@H](CO)N3C)cc1	22.1% [at 10 µM]
COc1ccc2c(c1)NC1(CCN(C(=O)c3ccccc3C)CC1)c1cccn1-2	9.16% [at 0.68 µM]
CCc1cccc(NC(=O)COc2nc(C)nc3ccccc23)c1	15.1% [at 0.16 µM]
CCc1ccc(S(=O)(=O)N2CCC3(CCC(C(=O)N4CCCC4)O3)CC2)cc1 (stereo unspecified)	19.6%
CCOc1ccc(-c2nc3c(s2)CN(S(=O)(=O)c2ccc(CC)cc2)CC3)cc1	33%
Cc1ccc(-c2coc(-c3ccc(NC(=O)c4ccc(Br)o4)cc3)n2)c(C)c1	29% [at 0.68 µM]
COc1ccc(CCC(=O)N2CCC(C(=O)NCCc3csc(-c4ccccc4)n3)CC2)cc1	22% [at 10 µM]
COc1ccc(-c2cnc3n2CCNC32CCN(C(=O)N3CCOCC3)CC2)cc1	31.8%
